# Test results published in PubChem BioAssay.
# The source made the active and inactive calls.
# How the values were obtained:
# [1] = small molecules captured by biotinylated probe aFSTL3 – biochemical, small-molecule microarray, fluorescence 635/667, stem cell growth factor project, primary screen (AID 1064); conditions: higher = more signal;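 also: measures binding of the biotinylated anti-FSTL3 antibody to printed compounds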
# [2] = binders from COS7 lysate, DM2A8 probe, primary screen, torsin A project, cell lysate, small-molecule microarray, fluorescence 635/667 (AID 1065); conditions: higher = more signal, COS7 lysate expressing mutant human TOR1A
# [3] = small molecules captured by biotinylated probe aFGF2 – biochemical, small-molecule microarray, fluorescence 635/667, stem cell growth factor project, primary screen (AID 1067); conditions: higher = more signal;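 also: measures binding of biotinylated aFGF2 protein to printed compounds on slides; z-score merges feature fluorescence and signal-to-noise across triplicate slides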
# [4] = small molecules captured by biotinylated probe aFGF10 – biochemical, small-molecule microarray, fluorescence 635/667, stem cell growth factor project, primary screen (AID 1071); conditions: higher = more signal;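 also: score merges 667 nm spot intensity and signal to noise from triplicate slides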
# [5] = biological target: Neurogenic locus notch homolog protein 2 (Homo sapiens) (UniProt Q04721); assay: small molecules binding Notch2 protein – biochemical, small-molecule microarray, 635 nm fluorescence, stem cell growth factors, primary screen (AID 1073); conditions: higher = more signal
# Chain of Neurogenic locus notch homolog protein 2 (Homo sapiens) (Q04721 whole entry, looked up, canonical isoform): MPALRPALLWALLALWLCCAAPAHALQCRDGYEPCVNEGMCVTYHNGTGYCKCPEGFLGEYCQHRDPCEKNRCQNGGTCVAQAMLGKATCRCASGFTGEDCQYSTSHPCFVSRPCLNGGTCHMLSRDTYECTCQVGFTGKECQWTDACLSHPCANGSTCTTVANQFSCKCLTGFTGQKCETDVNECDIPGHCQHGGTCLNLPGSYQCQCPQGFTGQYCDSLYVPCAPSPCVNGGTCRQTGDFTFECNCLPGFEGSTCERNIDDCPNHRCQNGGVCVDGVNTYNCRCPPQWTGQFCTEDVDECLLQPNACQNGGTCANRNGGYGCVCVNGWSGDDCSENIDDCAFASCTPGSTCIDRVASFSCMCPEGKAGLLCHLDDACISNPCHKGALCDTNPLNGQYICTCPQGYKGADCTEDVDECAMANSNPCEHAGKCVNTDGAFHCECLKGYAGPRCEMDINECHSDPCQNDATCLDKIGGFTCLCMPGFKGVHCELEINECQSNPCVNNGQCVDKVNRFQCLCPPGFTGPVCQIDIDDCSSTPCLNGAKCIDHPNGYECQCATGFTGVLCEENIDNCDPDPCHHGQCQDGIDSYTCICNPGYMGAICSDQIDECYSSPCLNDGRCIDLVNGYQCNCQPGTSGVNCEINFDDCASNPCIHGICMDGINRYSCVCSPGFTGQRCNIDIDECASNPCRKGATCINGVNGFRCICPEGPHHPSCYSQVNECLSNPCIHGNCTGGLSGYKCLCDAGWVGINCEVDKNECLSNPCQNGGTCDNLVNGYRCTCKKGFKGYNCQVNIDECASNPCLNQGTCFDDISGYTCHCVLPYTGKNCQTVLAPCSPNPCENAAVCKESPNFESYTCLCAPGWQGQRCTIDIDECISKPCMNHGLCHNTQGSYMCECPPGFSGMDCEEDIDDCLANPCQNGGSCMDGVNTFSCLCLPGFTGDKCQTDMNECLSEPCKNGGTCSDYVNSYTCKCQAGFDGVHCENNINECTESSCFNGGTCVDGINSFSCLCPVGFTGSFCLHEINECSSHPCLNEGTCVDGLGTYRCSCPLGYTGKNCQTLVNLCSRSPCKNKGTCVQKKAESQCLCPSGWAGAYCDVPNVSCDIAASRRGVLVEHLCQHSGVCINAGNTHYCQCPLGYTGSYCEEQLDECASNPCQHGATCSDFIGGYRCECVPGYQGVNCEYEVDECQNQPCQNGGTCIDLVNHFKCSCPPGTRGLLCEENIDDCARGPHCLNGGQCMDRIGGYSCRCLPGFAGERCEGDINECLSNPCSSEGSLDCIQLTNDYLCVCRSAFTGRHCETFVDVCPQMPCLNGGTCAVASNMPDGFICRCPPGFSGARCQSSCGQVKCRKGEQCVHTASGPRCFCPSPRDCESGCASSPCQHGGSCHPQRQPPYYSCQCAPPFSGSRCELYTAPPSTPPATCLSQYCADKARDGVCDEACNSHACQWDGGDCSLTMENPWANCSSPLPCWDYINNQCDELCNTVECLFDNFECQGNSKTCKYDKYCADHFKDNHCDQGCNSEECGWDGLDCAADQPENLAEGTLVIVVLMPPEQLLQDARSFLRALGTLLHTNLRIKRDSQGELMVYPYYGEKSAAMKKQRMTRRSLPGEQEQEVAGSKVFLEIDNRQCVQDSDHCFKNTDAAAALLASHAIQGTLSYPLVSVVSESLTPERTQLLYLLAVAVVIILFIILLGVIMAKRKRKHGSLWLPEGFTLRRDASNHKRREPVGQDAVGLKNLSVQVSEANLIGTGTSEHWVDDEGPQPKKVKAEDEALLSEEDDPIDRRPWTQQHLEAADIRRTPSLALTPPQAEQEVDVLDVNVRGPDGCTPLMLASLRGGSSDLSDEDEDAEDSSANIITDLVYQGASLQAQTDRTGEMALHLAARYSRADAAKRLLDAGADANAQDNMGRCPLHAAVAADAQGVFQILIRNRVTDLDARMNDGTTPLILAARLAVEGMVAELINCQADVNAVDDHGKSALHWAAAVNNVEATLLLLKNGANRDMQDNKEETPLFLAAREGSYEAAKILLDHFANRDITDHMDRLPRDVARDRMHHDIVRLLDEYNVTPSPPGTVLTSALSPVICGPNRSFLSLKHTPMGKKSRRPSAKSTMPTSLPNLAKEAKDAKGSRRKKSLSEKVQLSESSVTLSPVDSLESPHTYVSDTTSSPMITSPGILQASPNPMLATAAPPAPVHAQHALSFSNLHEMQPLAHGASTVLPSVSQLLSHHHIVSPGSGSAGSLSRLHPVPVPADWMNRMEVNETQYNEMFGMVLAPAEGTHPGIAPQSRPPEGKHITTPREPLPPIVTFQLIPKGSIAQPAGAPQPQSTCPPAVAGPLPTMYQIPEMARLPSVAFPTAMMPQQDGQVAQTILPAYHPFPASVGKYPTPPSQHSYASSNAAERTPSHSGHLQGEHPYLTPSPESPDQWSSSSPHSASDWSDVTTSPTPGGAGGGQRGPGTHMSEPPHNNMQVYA
# [6] = biological target: Pro-neuregulin-1, membrane-bound isoform (Homo sapiens) (UniProt Q02297); assay: small molecules binding neuregulin-1 protein – biochemical, small-molecule microarray, fluorescence 635/667, psychiatric disease protein project, primary screen (AID 1075); conditions: NRG1 binding, 635 nm fluorescence, higher = more signal;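 also: score combines 667 nm spot fluorescence with signal to noise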
# Chain of Pro-neuregulin-1, membrane-bound isoform (Homo sapiens) (Q02297 whole entry, looked up, the tested form may be a part, canonical isoform): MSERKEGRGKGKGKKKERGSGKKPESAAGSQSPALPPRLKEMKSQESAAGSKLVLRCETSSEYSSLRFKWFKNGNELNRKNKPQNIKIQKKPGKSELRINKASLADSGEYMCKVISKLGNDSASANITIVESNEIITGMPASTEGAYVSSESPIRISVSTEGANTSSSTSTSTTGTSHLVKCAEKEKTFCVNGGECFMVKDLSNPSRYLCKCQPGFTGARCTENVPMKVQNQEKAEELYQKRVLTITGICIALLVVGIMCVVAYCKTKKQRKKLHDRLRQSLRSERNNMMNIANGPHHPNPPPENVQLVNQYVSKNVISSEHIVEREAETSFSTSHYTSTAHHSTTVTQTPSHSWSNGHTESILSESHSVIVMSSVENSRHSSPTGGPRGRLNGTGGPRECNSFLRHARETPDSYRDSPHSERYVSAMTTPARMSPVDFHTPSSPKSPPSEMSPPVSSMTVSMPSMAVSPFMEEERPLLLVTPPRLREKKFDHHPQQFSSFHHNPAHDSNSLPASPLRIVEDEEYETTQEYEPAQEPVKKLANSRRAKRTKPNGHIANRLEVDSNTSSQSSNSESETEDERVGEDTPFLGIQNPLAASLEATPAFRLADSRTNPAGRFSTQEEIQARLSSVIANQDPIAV
# [7] = system: Neuregulin-1 EGF-like domain; assay: small molecules binding NRG1 EGF domain – biochemical, small-molecule microarray, 635 nm fluorescence, primary screen (AID 1081); conditions: higher = more signal;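 also: binding of the protein to compounds printed on small-molecule microarray slides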
# [8] = FRG1 expression reporter modulators in myotubes – cell-based, C2C12 myotubes, firefly/Renilla luciferase, luminescence, FRG1 inhibition for FSHD, primary screen (AID 1084); conditions: FRG1 promoter luciferase, higher = more signal, called active from +8 up or from −8 down
# [9] = small molecules captured by biotinylated probe aFST – biochemical, small-molecule microarray, fluorescence 635/667, stem cell growth factor project, primary screen (AID 1086); conditions: higher = more signal;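 also: score merges 667 nm fluorescence with signal-to-noise of each printed compound spot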
# [10] = binders of probe aHhip on microarray, primary screen, stem cell growth factor project, biochemical, small-molecule microarray, fluorescence 635/667 (AID 1087); conditions: higher = more signal;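 also: score merges spot fluorescence at 667nm with spot signal to noise ratio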
# [11] = system: PRMT1 (protein arginine N-methyltransferase 1); assay: small molecules binding arginine methyltransferase PRMT1 – biochemical, small-molecule microarray, 635 nm fluorescence, primary screen (AID 1088); conditions: higher = more signal;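 also: binding of Prmt1 protein to compounds spotted on small-molecule microarray slides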
# [12] = growth effects on S. cerevisiae YJM789 – YJM789 clinical isolate, OD600, 24 h, basal, primary screen (AID 1089); conditions: higher = more signal, called active from +8 up or from −8 down;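 also: growth of clinical yeast isolate S. cerevisiae YJM 789 seeded 1000 cells per well; test concentration not given here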
# [13] = S. pombe growth modifiers, basal conditions – strain 972, OD600, 24 h, no modulator, primary screen (AID 1090);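 also: basal condition with compound alone and no growth modifier present; test concentration not given here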; conditions: S. pombe 972 growth, higher = more signal, called active from +8 up or from −8 down
# [14] = budding yeast growth modifiers under rapamycin – strain BY4716, OD600, 96 h, primary screen (AID 1091); also: test concentration not given here; conditions: S. cerevisiae BY4716 + rapamycin, higher = more signal, called active from +8 up or from −8 down
# [15] = biological target: Torsin-1A-interacting protein 2 (Homo sapiens) (UniProt Q8NFQ8); assay: small molecules binding lysate-expressed LULL1 – cell lysate, human LULL1 lysate, 635/667 nm fluorescence, primary screen (AID 1092); conditions: small-molecule microarray, hLULL1 lysate binding, 635 nm fluorescence; higher = more signal;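 also: probe is lysate of COS7 cells overexpressing human LULL1; score merges per-feature 667 nm fluorescence with signal-to-noise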
# Chain of Torsin-1A-interacting protein 2 (Homo sapiens) (Q8NFQ8 whole entry, looked up): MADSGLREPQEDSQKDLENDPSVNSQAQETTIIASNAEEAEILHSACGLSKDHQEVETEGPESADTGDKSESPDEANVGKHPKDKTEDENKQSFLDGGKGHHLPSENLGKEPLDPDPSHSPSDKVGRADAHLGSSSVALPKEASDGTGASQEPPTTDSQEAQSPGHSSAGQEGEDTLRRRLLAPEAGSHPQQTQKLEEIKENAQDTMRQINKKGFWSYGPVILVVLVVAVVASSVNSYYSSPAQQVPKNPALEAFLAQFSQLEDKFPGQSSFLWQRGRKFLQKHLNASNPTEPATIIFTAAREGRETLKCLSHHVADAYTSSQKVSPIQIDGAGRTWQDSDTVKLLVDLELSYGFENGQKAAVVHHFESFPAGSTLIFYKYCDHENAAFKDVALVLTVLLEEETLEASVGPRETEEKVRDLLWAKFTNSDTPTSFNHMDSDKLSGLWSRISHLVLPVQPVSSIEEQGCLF
# [16] = optical density change of DRC41 E. coli – strain DRC41, OD650, 24 h, E. coli filamentation project, primary screen (AID 1093);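 also: MC1000 strain lacking acrAB efflux and sulA so SOS filamentation is blocked; test concentration not given here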; conditions: E. coli DRC41 growth, higher = more signal, called active from +8 up or from −8 down
# [17] = probe aLefty2 binding to arrayed compounds – biochemical, biotinylated probe, 635/667 nm fluorescence, primary screen (AID 1094); conditions: small-molecule microarray, higher = more signal;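 also: score merges spot fluorescence near 667 nm with spot signal-to-noise ratio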
# [18] = system: Noggin (protein binding on small-molecule microarray); assay: small molecules binding Noggin protein – biochemical, 635/667 nm fluorescence, primary screen (AID 1095); conditions: 635 nm fluorescence, higher = more signal;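 also: score merges 667 nm feature fluorescence with signal to noise over triplicate slides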
# [19] = biological target: Neurogenic locus notch homolog protein 3 (Homo sapiens) (UniProt Q9UM47); assay: small molecules binding NOTCH3 protein – biochemical, 635/667 nm fluorescence, primary screen (AID 1096); conditions: small-molecule microarray, 635 nm fluorescence, higher = more signal
# [20] = probe aEGFR binding to arrayed compounds – biochemical, biotinylated probe, 635/667 nm fluorescence, primary screen (AID 1097); conditions: small-molecule microarray, higher = more signal;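 also: probe is a biotinylated anti-EGFR antibody binding compounds printed on slides; score combines fluorescence near 667 nm and signal to noise of each spot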
Compound,composite z-score [1],composite z-score [2],composite z-score [3],composite z-score [4],composite z-score [5],composite z-score [6],composite z-score [7],z-score [8],composite z-score [9],composite z-score [10],composite z-score [11],z-score [12],z-score [13],z-score [14],composite z-score [15],z-score [16],composite z-score [17],composite z-score [18],composite z-score [19],composite z-score [20]
COc1ccc([Si](C)(C)[C@@H]2[C@@H](CC(=O)N(CCO)Cc3ccccc3)O[C@]3(C(=O)N(Cc4cccc(N5C(=O)c6cccc7cccc5c67)c4)c4ccccc43)[C@H]2C)cc1,-0.143,0.167,-0.105,0.409,-0.127,0.442,0.763,-1.05 (inactive),0.116,-0.0193,0.737,0.121 (inactive),-0.534 (inactive),2.09 (inactive),0.36,2.11 (inactive),-0.259,1.33,0.455,-0.115
COC(=O)[C@@]1(Cc2ccccc2)[C@H]2c3cc(C(=O)N(C)C)n(Cc4c(CO)[nH]cc(C)c4=O)c3C[C@H]2CN1C(=O)c1ccccc1,0.268,0.311,0.206,0.528,1.53,1.49,1.38,-0.325 (inactive),0.608,0.0456,0.0795,0.469 (inactive),1.51 (inactive),0.0018 (inactive),3.13,-0.633 (inactive),0.163,-0.38,0.447,0.0288
N#Cc1ccc(NN2C(C(O)c3ccc(F)cc3)C=CC3C(=O)N(c4ccccc4)C(=O)C32)cc1 (stereo not given),-0.28,-0.17,0.183,-0.0175,0.47,1.4,1.07,0.0158 (inactive),0.87,-0.353,1.24,0.537 (inactive),2.45 (inactive),2.57 (inactive),3.21,-0.538 (inactive),-0.0477,-0.868,0.443,-0.257
CN(C)CCCNC(=O)[C@@H]1c2ccccc2C(=O)N(Cc2ccccc2Cl)[C@H]1c1ccc(CO)cc1,-0.126,0.542,-0.19,0.069,-0.243,0.261,-0.0724,-1.96 (inactive),-0.177,-0.19,0.226,-0.34 (inactive),-1.32 (inactive),-1.04 (inactive),2.25,0.596 (inactive),-0.295,-0.611,-0.247,0.0733
COc1ccc([Si](C)(C)[C@H]2[C@H](CC(=O)N(CCO)Cc3ccccc3)O[C@@]3(C(=O)N(Cc4cccc(N5CCOC5=O)c4)c4ccccc43)[C@@H]2C)cc1,-0.243,0.635,-0.0737,0.171,0.0078,1.2,0.974,-0.551 (inactive),-0.0174,0.176,1.56,-0.0337 (inactive),-0.166 (inactive),3.02 (inactive),1.35,1.17 (inactive),-0.0724,0.722,0.403,-0.167
C=CCNC(=O)[C@@H]1[C@H]2C(=O)O[C@H](c3ccccc3)[C@H](c3ccccc3)N2[C@H](c2ccc(O)cc2)[C@@]12C(=O)N(C(=O)OCCOC)c1ccc(C#CC3(O)CCCCCC3)cc12,0.564,-0.548,-0.176,-1.52,-2.26,-0.712,-0.895,-0.659 (inactive),-1.19,-0.312,-0.14,-0.857 (inactive),0.183 (inactive),-0.26 (inactive),-1.28,1.23 (inactive),0.143,-0.669,-0.904,-0.305
CCOC(=O)C1=CC[C@@H](c2ccc(OCc3ccccc3)c(OC)c2)N(S(=O)(=O)c2ccc(C)cc2)[C@H]1c1ccc(SC)cc1,0.152,0.718,0.162,1.02,1.54,0.876,1.11,-0.895 (inactive),1.67,0.245,1.1,-0.448 (inactive),0.236 (inactive),1.94 (inactive),3.21,-0.628 (inactive),0.347,0.257,1.12,0.206
C=C[C@@H](COC(C)=O)N(C(=O)OC(C)(C)C)S(=O)(=O)c1ccc(Br)cc1,0.0095,1.66,-0.0005,0.358,0.401,0.33,1.01,-3.97 (inactive),0.157,0.157,0.832,-0.152 (inactive),-1.54 (inactive),-0.666 (inactive),0.519,0.411 (inactive),0.132,0.841,0.782,0.0709
O=C1NC(=O)C2C1C=CC(C(O)c1ccco1)N2Nc1ccccn1 (stereo not given),-0.156,-0.156,-0.0907,-0.0923,0.076,-0.0825,1.08,1.41 (inactive),0.055,0.154,0.184,0.493 (inactive),0.652 (inactive),0.637 (inactive),0.147,-0.87 (inactive),-0.121,-0.119,-0.509,-0.0259
COc1ccc([Si](C)(C)[C@@H]2[C@@H](CC(=O)N(CCO)Cc3ccccc3)O[C@]3(C(=O)N(Cc4cccc(N5CCOC5=O)c4)c4ccccc43)[C@H]2C)cc1,-0.0388,1.02,-0.117,0.476,0.0505,1.1,1.12,-0.819 (inactive),-0.0988,-0.248,1.55,-0.757 (inactive),-0.21 (inactive),2.11 (inactive),1.96,1.37 (inactive),-0.349,0.726,0.733,-0.129
CCCCCCCCCCC(O)C1C=CC2C(=O)N(C)C(=O)C2N1NC(=O)OC(C)(C)C (stereo not given),-0.318,-0.127,-0.0272,-0.293,0.228,1.03,0.465,-0.218 (inactive),0.0478,-0.212,0.76,0.258 (inactive),-16.5 (active),-1.97 (inactive),2.18,-2.14 (inactive),-0.0725,-0.765,0.0249,-0.128
COc1cc(OC)c(C(O)C2C=CC3C(=O)N(c4ccccc4)C(=O)C3N2Nc2ccccc2)cc1Br (stereo not given),0.0555,-0.01,0.0393,0.208,0.878,1.66,0.936,0.203 (inactive),0.558,0.0139,1.2,-0.465 (inactive),1.09 (inactive),0.326 (inactive),2.53,-0.604 (inactive),0.167,0.0401,0.862,-0.0828
CCCCCCc1nc(C2CC2)cc2c1[Si](C(C)C)(C(C)C)OC2,0.355,-0.376,-0.14,-0.715,-1.13,-0.526,-1.17,1.19 (inactive),-0.319,-0.137,-0.439,0.01 (inactive),-0.183 (inactive),0.0489 (inactive),-0.908,-0.772 (inactive),-0.152,-0.798,-0.861,-0.228
